Article PMC4336329 (PLoS ONE, 2015)
Among all 310,000 compounds or so, about 14,000 (4.5%) showed an effect of 50% or more. Effects have a minus sign here. The list comes from a sample in which strong results are over-represented; it also holds similar structures and randomly drawn compounds.

target: human ether-à-go-go-related gene (hERG) potassium channel (human, UniProt Q12809); experiment: primary screen, population patch clamp on CHO cells stably expressing hERG; higher = less effect of the substance
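Note: peak tail current of the secondary pulse compared with the same well before compound.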

Sequence of human ether-à-go-go-related gene (hERG) potassium channel (Q12809 whole entry, looked up): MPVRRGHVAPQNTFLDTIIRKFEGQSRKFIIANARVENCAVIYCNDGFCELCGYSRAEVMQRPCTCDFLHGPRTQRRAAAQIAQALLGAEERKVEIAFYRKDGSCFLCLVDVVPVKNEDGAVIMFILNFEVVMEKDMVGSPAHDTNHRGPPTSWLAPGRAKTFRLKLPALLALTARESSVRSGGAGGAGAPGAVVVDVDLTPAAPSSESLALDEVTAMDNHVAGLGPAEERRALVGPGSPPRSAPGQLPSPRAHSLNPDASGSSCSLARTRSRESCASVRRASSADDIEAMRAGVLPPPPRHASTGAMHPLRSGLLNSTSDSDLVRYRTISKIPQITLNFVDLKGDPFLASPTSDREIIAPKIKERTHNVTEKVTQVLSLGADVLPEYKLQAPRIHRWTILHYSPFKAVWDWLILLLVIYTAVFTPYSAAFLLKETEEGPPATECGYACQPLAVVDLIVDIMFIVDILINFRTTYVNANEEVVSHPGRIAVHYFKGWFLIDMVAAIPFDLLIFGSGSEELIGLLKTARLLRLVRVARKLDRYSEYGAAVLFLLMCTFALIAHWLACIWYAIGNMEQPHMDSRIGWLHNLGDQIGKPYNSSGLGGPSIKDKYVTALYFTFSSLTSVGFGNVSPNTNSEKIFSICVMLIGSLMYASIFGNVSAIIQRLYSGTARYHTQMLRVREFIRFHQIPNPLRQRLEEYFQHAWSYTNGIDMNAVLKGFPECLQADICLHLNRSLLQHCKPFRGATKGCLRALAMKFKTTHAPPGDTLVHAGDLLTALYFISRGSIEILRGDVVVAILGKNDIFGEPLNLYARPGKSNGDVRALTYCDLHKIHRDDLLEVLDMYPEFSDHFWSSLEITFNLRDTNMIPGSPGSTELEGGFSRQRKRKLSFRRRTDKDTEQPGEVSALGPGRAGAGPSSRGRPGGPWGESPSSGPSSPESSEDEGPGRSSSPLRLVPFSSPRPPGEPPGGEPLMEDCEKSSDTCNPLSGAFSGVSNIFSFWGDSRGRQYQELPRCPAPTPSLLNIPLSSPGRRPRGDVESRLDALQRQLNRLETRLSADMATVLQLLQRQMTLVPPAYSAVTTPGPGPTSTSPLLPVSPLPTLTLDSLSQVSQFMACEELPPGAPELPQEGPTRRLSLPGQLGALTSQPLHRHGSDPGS

Structure (SMILES) | hERG current change (%, negative = inhibition) at 10uM [%]
O=C(CCc1ccccc1)Nc1ccccc1 | -2.56
Cn1c(=O)n(CCOc2ccc([N+](=O)[O-])cc2)c2ccccc21 | -65.3
CC(NC(=O)c1cccc(Br)c1)c1ccccc1 (centres unmarked) | -2.43
COc1ccc(/C=C/CN2CCN(CCc3ccccc3)C(CCO)C2)cc1 (centres unmarked) | -71.9
CCN(CC)CCCNC(=O)C1CCN(C(=O)c2cc3sccc3n2Cc2ccc(F)cc2)CC1 | -2.11
COCCCn1cc(C(=O)c2cc(OC)ccc2OCC(=O)N2CCCCC2C)cc(C#N)c1=O (centres unmarked) | -22.9
O=C(OCC(=O)N1CCCc2ccccc21)c1cccc(C(F)(F)F)c1 | -6.7
Cc1cccc(NC(=O)CCN2C(=O)C3C4C=CC(C4)C3C2=O)n1 (centres unmarked) | 5.71
C=CCN1C(=O)c2ccc(C(=O)OCC(=O)N3CCN(c4ccccc4)CC3)cc2C1=O | 7.02
O=C1CC(c2cc(-c3ccccc3)no2)C1 | -9.96
O=C(c1cc(Cl)nc2ccccc12)N1CCN(Cc2ccc3c(c2)OCO3)CC1 | -37.9
FC(F)(F)c1cccc(Cc2noc(CN3CCC(N4CCCCC4)CC3)n2)c1 | -74.7
CCN(CC)CCN(C(=O)c1cc2ccccc2cc1OC)c1nc2ccc(OC)cc2s1.Cl | -13.4
O=C(CC12CC3CC(CC(C3)C1)C2)N1CCOCC1 | -1.47
CCOC(=O)CC1C(=O)NCCN1C(=O)c1ccc(C)cc1 (centres unmarked) | 14.9
C[N+](C)(CC#Cc1ccccc1)CC(=O)c1ccc(Cl)cc1 | -28.3

Structure (SMILES) | hERG current change (%, negative = inhibition) at 10uM [%]
Fc1ccc(-c2c[nH]c(=S)n2Cc2ccccc2)cc1 | -38
CN1CCN(Cc2cn(C)c3ccccc23)CC1CCO (centres unmarked) | 25.5
CCNC(=O)COC(=O)c1cc(-c2ccccc2)nn1-c1ccccc1 | -61.8
Cc1ccn2cc(CNC(=O)c3ccc(Br)o3)nc2c1 | -38.6
COc1ccccc1NC(=O)CSCc1cc(=O)n2ccsc2n1 | 13.3
COc1cc(NC(=O)c2cccnc2SC)cc(OC)c1 | 10.2
CCOC(=O)CSc1nnc(NC(=O)c2cc([N+](=O)[O-])cc([N+](=O)[O-])c2)s1 | -8.83
Oc1ccccc1/C=N/N1CCCCC1 | 6.81
Cc1nc(Sc2nnnn2-c2ccccc2)c(C#N)c(C)c1C | -21.3
Cl.Cn1c2c(c3ccccc31)CCN1CCC[C@]21c1ccccc1 | -60.7
O=C1OC/C(=C(/O)c2ccc(Cl)cc2)C1=O | 17
COc1ccc(S(=O)(=O)N2CCOCC2)cc1NC(=O)COc1ncnc2ccccc12 | 6.62
COc1ccc(-c2noc(CN3CCCCC3c3nccn3C)n2)cc1 (centres unmarked) | -6.83
CCC1Oc2ccc(C)cc2N(CC(=O)NCCC2=CCCCC2)C1=O (centres unmarked) | -16
CN(C)CCN(Cc1ccco1)C(=O)c1cc2c(Cl)nc3ccccc3c2s1 | -70.1
COCCCNC(=O)CSc1nc2ccccc2c(=O)n1CCCN1CCCCC1 | 2.04
